Assay results reported in PubChem BioAssay (NCATS).
Records with an inconclusive call do not appear. Calls of active or inactive are those of the source. Calls follow the shape of the dose curve; as a rule, active = well fitted curve in the direction sought with a large enough effect; inconclusive = small, poorly fitted or top-dose-only effect, or another doubt; inactive = no such curve, though single readings can be large; an effect the other way counts as inactive or inconclusive.

Columns and labels:
[1] = Cell Viability - LYMP1-003 - Assay at 24 hr (AID 963); also: potency is read from the fitted curve at half-maximal effect
Summary of the method: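 Human lymphoblastoid LYMP1-003 cells (2500/well) were rested 5 hr at 37 C, then exposed to compounds in complete medium for 24 hr at 37 C. Cellular ATP was quantified by CellTiter-Glo luminescence, and AC50 values came from Hill fits of concentration-response data.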

[2] = Cell Viability - LYMP1-003 - Assay at 40 hr (AID 964); also: nearly all actives have a fitted effect of over 60% in size; also: potency is read from the fitted curve at half-maximal effect
Summary of the method: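 Human lymphoblastoid LYMP1-003 cells, 2500/well in complete medium, rested 5 hr at 37 C, then exposed to compounds for 40 hr at 37 C. Viability read as intracellular ATP by CellTiter-Glo luminescence; AC50 from Hill fits of concentration-response data.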

[3] = Cell Viability - LYMP2-003 (AID 965);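 also: cells exposed to compounds for 24 h before reading; nearly all actives have a fitted effect of over 50% in size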; also: potency is read from the fitted curve at half-maximal effect
Summary of the method: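 CellTiter-Glo luminescence quantified ATP loss after 24 h compound treatment of LYMP2-003 lymphoblastoid cells at 37 C. Titration series were fitted with the standard Hill equation to give AC50.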

[4] = Cell Viability - LYMP2-004 (AID 966); also: nearly all actives have a fitted effect of over 65% in size; also: potency is read from the fitted curve at half-maximal effect
Summary of the method: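 Human lymphoblastoid cells (2500/well) in complete medium were treated with compounds for 24 hr at 37 C, then intracellular ATP was measured by CellTiter-Glo luminescence. AC50 values came from Hill-equation fits of concentration-response data.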

[5] = Cell Viability - LYMP2-005 (AID 967); also: series mostly up to about 92 µM
Summary of the method: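 LYMP2-005 human lymphoblastoid cells (2500/well) were treated with compounds for 24 h at 37 C. Intracellular ATP was then measured by CellTiter-Glo luminescence after 30 min at room temperature. AC50 values came from Hill-equation fits of qHTS concentration-response data.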

[6] = Cell Viability - LYMP2-009 (AID 968); also: nearly all actives have a fitted effect of over 55% in size; also: potency is read from the fitted curve at half-maximal effect
[7] = Cell Viability - LYMP2-011 (AID 969); also: nearly all actives have a fitted effect of over 60% in size; also: potency is read from the fitted curve at half-maximal effect
Summary of the method: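 Human lymphoblastoid cells (2500/well) were plated in complete medium, preincubated 5 hr at 37 C, then exposed to compounds for 24 hr at 37 C. Intracellular ATP was read by CellTiter-Glo luminescence, and AC50 came from Hill-equation concentration-response fits.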

[8] = Cell Viability - LYMP2-013 (AID 970); also: nearly all actives have a fitted effect of over 55% in size; also: potency is read from the fitted curve at half-maximal effect
Summary of the method: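 Human lymphoblastoid cells, 2500/well, were preincubated 5 hr at 37 C, then treated with compounds for 24 hr at 37 C in complete medium. Intracellular ATP was read by CellTiter-Glo luminescence; AC50 from Hill-equation fits of concentration-response data.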

[9] = Cell Viability - LYMP2-015 (AID 971); also: nearly all actives have a fitted effect of over 55% in size; also: potency is read from the fitted curve at half-maximal effect
Summary of the method: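 Human lymphoblastoid cells (2500/well) in complete medium were preincubated 5 hr at 37 C, then compound-treated 24 hr at 37 C. Intracellular ATP was read by CellTiter-Glo luminescence after 30 min at room temperature; AC50 came from Hill-equation concentration-response fits.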

[10] = Cell Viability - LYMP2-017 (AID 972); also: nearly all actives have a fitted effect of over 55% in size; also: potency is read from the fitted curve at half-maximal effect
Summary of the method: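 Human lymphoblastoid cells (2500/well) were seeded in complete medium, held 5 hr at 37 C, then exposed to compounds for 24 hr at 37 C. Intracellular ATP was read by CellTiter-Glo luminescence after 30 min at room temperature, with AC50 values from Hill-equation fits.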

[11] = Cell Viability - LYMP2-019 (AID 973); also: nearly all actives have a fitted effect of over 55% in size; also: potency is read from the fitted curve at half-maximal effect
Summary of the method: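 Human lymphoblastoid cells were seeded at 2500 cells/well, preincubated 5 hr at 37 C, then exposed to compounds for 24 hr at 37 C in complete medium. Intracellular ATP was measured by CellTiter-Glo luminescence; AC50 from Hill fits.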

[12] = Cell Viability - LYMP2-021 (AID 974); also: potency is read from the fitted curve at half-maximal effect
Summary of the method: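 Human lymphoblastoid cells (2500/well) were preincubated 5 hr at 37 C, then exposed to compounds for 24 hr at 37 C in complete medium. Intracellular ATP was read by CellTiter-Glo luminescence; AC50 came from Hill-equation fits of concentration-response data.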

[13] = Cell Viability - LYMP2-023 (AID 975); also: nearly all actives have a fitted effect of over 55% in size; also: potency is read from the fitted curve at half-maximal effect
Summary of the method: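 Human lymphoblastoid cells (2500/well) were preincubated 5 hr at 37 C, then exposed to compounds for 24 hr at 37 C in complete medium. Cellular ATP was read by CellTiter-Glo luminescence, and AC50 came from Hill-equation fits.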

[14] = Cell Viability - LYMP2-025 (AID 976); also: series mostly up to about 92 µM
Summary of the method: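 Human lymphoblastoid LYMP2-025 cells (2500/well) were pre-incubated 5 hr at 37 C, then treated with compounds for 24 hr at 37 C in complete medium. Viability was read as intracellular ATP by CellTiter-Glo luminescence; AC50 from Hill fits.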

[15] = Cell Viability - LYMP2-006 (AID 978); also: nearly all actives have a fitted effect of over 60% in size; also: potency is read from the fitted curve at half-maximal effect
Summary of the method: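 Potency values are Hill-fit AC50s for decreases in intracellular ATP (CellTiter-Glo luminescence). LYMP2-006 lymphoblastoid cells, 2500 per well, were exposed to compound in complete culture medium for 24 hr at 37 C.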

[16] = Cell Viability - LYMP2-007 (AID 979);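 also: cells exposed to compound for 24 h before reading; nearly all actives have a fitted effect of over 60% in size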; also: potency is read from the fitted curve at half-maximal effect
Summary of the method: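 Human lymphoblastoid cells (2500/well) were plated in complete medium, incubated 5 hr at 37 C, then exposed to compounds for 24 hr at 37 C. Intracellular ATP was read by CellTiter-Glo luminescence after 30 min at room temperature; AC50 from Hill fits.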

[17] = Cell Viability - LYMP2-008 (AID 980); also: nearly all actives have a fitted effect of over 60% in size; also: potency is read from the fitted curve at half-maximal effect
Summary of the method: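 Human lymphoblastoid cells (2500/well) were plated, held 5 hr at 37 C, then exposed to compounds for 24 hr at 37 C in complete medium. Intracellular ATP was read by CellTiter-Glo luminescence; AC50 from Hill-fitted concentration-response.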

[18] = Cell Viability - LYMP2-010 (AID 981); also: nearly all actives have a fitted effect of over 55% in size; also: potency is read from the fitted curve at half-maximal effect
Summary of the method: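 Human lymphoblastoid LYMP2-010 cells (2500/well) were preincubated 5 hr at 37 C, then exposed to compounds for 24 hr at 37 C in complete medium. Intracellular ATP was measured by CellTiter-Glo luminescence after 30 min at room temperature; AC50 from Hill-fitted concentration-response.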

[19] = Cell Viability - LYMP2-012 (AID 982); also: potency is read from the fitted curve at half-maximal effect
[20] = Cell Viability - LYMP2-014 (AID 983); also: nearly all actives have a fitted effect of over 50% in size; also: potency is read from the fitted curve at half-maximal effect
Summary of the method: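 Human lymphoblastoid cells (2500/well) were pre-incubated 5 hr at 37 C, then exposed to compounds in complete medium for 24 hr at 37 C. Intracellular ATP was read by CellTiter-Glo luminescence after 30 min at room temperature; AC50 from Hill fits.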

Measured: Potency

CC(=O)c1ccc(S(=O)(=O)NC(=O)NC2CCCCC2)cc1
inactive: all assays above

CC/C(=C(\c1ccccc1)c1ccc(OCCN(C)C)cc1)c1ccccc1
active: [2] 50.1 µM | [3] 39.8 µM | [6] 50.1 µM | [7] 50.1 µM | [8] 50.1 µM | [10] 50.1 µM | [11] 50.1 µM | [12] 50.1 µM | [13] 50.1 µM | [15] 50.1 µM | [16] 50.1 µM | [17] 50.1 µM | [18] 50.1 µM | [19] 50.1 µM | [20] 50.1 µM

CC1=C(/C=C/C(C)=C/C=C/C(C)=C/C(=O)Nc2ccc(O)cc2)C(C)(C)CCC1
active: [1] 50.1 µM | [2] 39.8 µM | [3] 39.8 µM | [4] 39.8 µM | [7] 63.1 µM | [8] 50.1 µM | [10] 50.1 µM | [11] 50.1 µM | [12] 50.1 µM | [13] 50.1 µM | [15] 50.1 µM | [16] 39.8 µM | [17] 50.1 µM | [18] 50.1 µM | [19] 39.8 µM | [20] 50.1 µM

O=c1[nH]cnc2c1ncn2[C@H]1CC[C@@H](CO)O1
inactive: all assays above

CCCCC1C(=O)N(c2ccccc2)N(c2ccccc2)C1=O
not listed: [10]
inactive: all other assays above

CC(=O)O[C@]1(C(C)=O)CC[C@H]2[C@@H]3C=C(Cl)C4=CC(=O)[C@@H]5C[C@@H]5[C@]4(C)[C@H]3CC[C@@]21C
not listed: [4] | [5]
inactive: all other assays above

O=C(O)c1cc(O)c2c(c1)C(=O)c1cccc(O)c1C2=O
active: [9] 50.1 µM
inactive: [1] | [2] | [3] | [4] | [5] | [18] | [19] | [20]

O=C(O)Cc1cccc2ccccc12
inactive: all assays above

CN(C)CCC(c1ccccc1)c1ccccn1 (stereo unspecified)
inactive: all assays above

O=c1c(-c2ccc(O)cc2)coc2cc(O)ccc12
not listed: [2] | [19]
inactive: all other assays above

O=c1cc(-c2ccc(O)cc2)oc2cc(O)cc(O)c12
inactive: [1] | [3] | [4] | [5] | [11] | [20]

O=c1c(O)c(-c2ccc(O)cc2)oc2cc(O)cc(O)c12
inactive: all assays above

CCCNC(=O)NS(=O)(=O)c1ccc(Cl)cc1
inactive: all assays above

O=C1NC(=O)C(c2ccccc2)(c2ccccc2)N1
inactive: all assays above

CCn1cc(C(=O)O)c(=O)c2ccc(C)nc21
inactive: all assays above
